# Potency and affinity values are given separately. Results filed as inconclusive are left out. Active and inactive are the calls of the source.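 Rule for the calls: active = fluorescence drops from fewer live microbes, with half-maximal dose at most ten times the top valid tested dose; inconclusive = flat curve with 30 to 70% inhibition, or poor fit; inactive = the rest, including signal rises.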
# Experiment: reversal of fluconazole resistance in C. albicans, dose response, CaCi-2 strain, Alamar Blue, dry powder, set 3 (AID 488907)
# Settings: C. albicans CaCi-2 (fluconazole-resistant clinical isolate) + fluconazole, 48 h; series mostly up to 6 µM; activity change, negative = inhibition: at the top concentration
row,SMILES,"activity change, negative = inhibition"
1,Cc1cccc(N2CCN(C(=O)c3ccc(Cl)cc3)CC2)n1,-6.9% (inactive)
2,O=C(c1ccc(Cl)cc1)N1CCN(c2cnccn2)CC1,-15.4% (inactive)
3,O=C(c1ccc(Cl)cc1)N1CCN(c2cccc(C(F)(F)F)n2)CC1,83.2% (inactive)
